A selection: hits, their analogues and other compounds. The true share with any hit is near 2.6%.
mut p53 react – restores mutant p53 pathway signaling in SW480 cells; SW480 PUMA-promoter luciferase, p53 mutant reactivation; activation, % at 9.98 µM; actives 1.5% (n = 28,000); AID 624151; in the data active = activation above about 52%
NFkB SMM – binders of human NF-kappa-B p105; P19838; Small molecule microarray, anti-His fluorescence binding; calls only; actives 1.3% (n = 17,000);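 active = spot fluorescence over background significantly raised, with a chance value under 7% in all four replicate spots of the compound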;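 also: probe protein is his-tagged human p50 processed subunit at 1 µg/ml; raw spot fluorescence signals with no normalization applied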
STAT3 binder – binders of human STAT3; Small molecule microarray, His-STAT3 binding, anti-His fluorescence; AID 624138; actives 0.2% (n = 17,000); calls only; P40763;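 active = compounds whose four printed spots each show fluorescence over background unusually high for their array block, chance value under 7%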
Myc binder – binds human c-Myc on microarray; small molecule microarray, His-c-Myc binding, anti-His fluorescence; actives 1.5% (n = 17,000); calls only; P01106;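 active = spot fluorescence over background with P-value below 7% in all four replicate spots, showing protein binding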;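 also: score is binary with 100 for all four spots passing and 0 otherwise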
p53 mut binder – binders of human mutant p53; AID 624136; small molecule microarray binding, anti-GST fluorescence; calls only; actives 0.4% (n = 17,000);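 active = compounds whose four printed spots each glow above background more than chance allows, each with a p-value under 7%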
The depositor's hits bear a star; i = inactive; . = no result given; + = active, no number.

SMILES	mut p53 react	NFkB SMM	STAT3 binder	Myc binder	p53 mut binder
CC[C@H]1CN2CCc3cc(OC)c(OC)cc3[C@@H]2C[C@@H]1C[C@H]1NCCc2cc(O)c(OC)cc21	-81	.	.	.	.
CC[C@@H](CO)NC(=O)[C@@H]1C=C2c3cccc4c3c(cn4C)C[C@H]2N(C)C1	-3	i	i	+	i
CCOC(=O)c1cc2c(cn1)[nH]c1ccccc12	65*	i	i	i	i
CCC(CO)NC(=O)C1C=C2c3cccc4[nH]cc(c34)CC2N(C)C1 (centres undefined)	-3	+	i	+	i
COC1CC(OC2CCC3(C)C(CCC4(O)C3CC(OC(=O)c3ccccc3)C3(C)C(O)(C(C)=O)CCC43O)C2)OC(C)C1OC1CC(OC)C(OC2OC(C)C(O)C(OC)C2O)C(C)O1 (centres undefined)	-13	+	i	+	i
CC[C@@H]1/C=C\C=C\C[C@H](C)[C@@H](O)[C@](C)(O)C(=O)[C@H](C)[C@@H](O)[C@H](C)C(=O)[C@H](C)[C@@H](O)[C@H](C)/C=C/C(=O)O[C@H]2[C@@H](C)[C@@H](CC1)O[C@@]1(CC[C@@H](C)[C@@H](C[C@H](C)O)O1)[C@@H]2C	-74	i	i	i	i
CO[C@H]1[C@@H](O)[C@@H](C)O[C@@H](OC2CCC3(C)C(CC[C@@H]4[C@@H]3CCC3(C)C(C5=CC(=O)OC5)C(O)CC43O)C2)[C@@H]1O (some centres undefined)	-3	i	i	i	i
O=C(O)C1C2CCC(O2)C1C(=O)NCCc1ccccc1 (centres undefined)	11	i	i	+	i
CNCC(O)c1ccc(O)c(OC)c1 (centres undefined)	6	i	i	i	i
Cc1ccc2c(c1)Cc1c(C(=O)NC3CCCCC3)nn(-c3ccc(Cl)cc3Cl)c1-2	-6	+	i	i	i
CC(C)C[C@H]1C(=O)N2CCC[C@H]2[C@]2(O)O[C@](NC(=O)[C@@H]3C=C4c5cccc6[nH]cc(c56)C[C@H]4N(C)C3)(C(C)C)C(=O)N12	-7	.	.	.	.
COC(=O)c1cc2c(cn1)[nH]c1ccccc12	12	i	i	i	i
COC1=CC(=O)O[C@@H](/C=C/c2ccccc2)C1	78*	i	i	i	i
CCC(C)[C@H]1C(=O)O[C@H](C(C)C)C(=O)N(C)[C@@H](C(C)C)C(=O)O[C@H](C(C)C)C(=O)N(C)[C@@H](C(C)C)C(=O)O[C@H](C(C)C)C(=O)N1C (some centres undefined)	-77	+	i	i	i
CC(=O)c1c(C)n(Cc2ccccc2)c2c(Cl)c(Cl)c(Cl)c(OCC(=O)O)c12	-19	i	i	i	i
O=C1/C(=C/c2ccccc2)C[C@@]2(O)C3Cc4ccc(O)c5c4[C@@]2(CCN3CC2CC2)[C@H]1O5	-79	i	i	i	i
